The whole screen tested about 39,000 compounds, of which about 1,500 (3.8%) were called active. The full list was thinned out, with actives kept by preference.

This assay relates to HSkMC (human skeletal muscle cells). In words: cytotoxicity call (relative viability < 0.9). The conditions noted are these: 10 µM.
`NC[C@H]1CC[C@H](C(=O)O)CC1`: the cytotoxicity call is “inactive”.
Then `C[C@@H]1CCCCO[C@@H](CN(C)Cc2ccc(C(F)(F)F)cc2)[C@H](C)CN([C@@H](C)CO)C(=O)c2cc(NC(=O)Nc3ccc(F)cc3)ccc2O1`, with “inactive”; and `Cc1noc(C)c1S(=O)(=O)N(C)C[C@@H]1Oc2ccc(NC(=O)CCC(F)(F)F)cc2CC(=O)N([C@@H](C)CO)C[C@H]1C`, with “inactive”.
Then `CC(C)NC(=O)N(C)C[C@H]1Oc2ccc(NC(=O)C3CCCCC3)cc2C(=O)N([C@H](C)CO)C[C@H]1C`, with “inactive”; and `O=C1N[C@@H](c2ccccc2)COCc2cn(nn2)CC[C@H](Cc2ccc(C(F)(F)F)cc2)C(=O)N[C@@H](c2ccccc2)COCc2cn(nn2)CC[C@@H]1Cc1ccc(C(F)(F)F)cc1`, with “inactive”; and `C[C@@H]1CCCCO[C@H](CN(C)C(=O)Cc2ccccc2)[C@H](C)CN([C@@H](C)CO)C(=O)c2cc(NC(=O)Nc3ccc(C(F)(F)F)cc3)ccc2O1`, with “active”.
Take `C[C@H]1C(=O)C(=O)[C@@H]2O[C@@H]2C1=O`: the cytotoxicity call is “inactive”.
With `O=C(Cc1ccncc1)NCC[C@H]1CC[C@H](NC(=O)C2CCOCC2)[C@H](CO)O1` the entry was “inactive”; with `C[C@@H]1CN([C@@H](C)CO)S(=O)(=O)c2ccc(C#CC3(O)CCCC3)cc2O[C@H]1CN(C)C(=O)Nc1ccccc1`, “inactive”; with `CN1CCN(C(=O)C[C@@H]2CC[C@H](NC(=O)Cc3ccccn3)[C@@H](CO)O2)CC1`, “inactive”.
As for `C[C@](N)(Cc1ccc(O)c(O)c1)C(=O)O`, the cytotoxicity call is “inactive”.
With `C[C@@H]1CN([C@@H](C)CO)C(=O)c2cc(NC(=O)NC3CCCCC3)ccc2O[C@@H](C)CCCCO[C@@H]1CN(C)C(=O)Nc1ccc2c(c1)OCO2` the entry was “inactive”.
Then `COc1c(O)cc2oc3cc(O)c(CC=C(C)C)c(O)c3c(=O)c2c1CC=C(C)C` [alpha-MANGOSTIN ], with “active”.
Then `C[C@@H]1CN([C@H](C)CO)C(=O)c2cc(NC(=O)Nc3ccc(C(F)(F)F)cc3)ccc2O[C@H]1CN(C)Cc1ccc2c(c1)OCO2`, with “inactive”; and `CC(C)(C)[S@](=O)N1Cc2cc(C(=O)NCC(F)(F)F)nc(-c3cccc(-c4cccc(F)c4)c3)c2[C@@H]1CCO`, with “inactive”.
Take `C[C@@H]1CN([C@H](C)CO)S(=O)(=O)c2ccc(-c3ccc(C(=O)N(C)C)cc3)cc2O[C@H]1CN(C)C(=O)C1CC1`: the cytotoxicity call is “inactive”.
As to `Cc1noc(C)c1NC(=O)Nc1cccc2c1O[C@H](CN(C)Cc1ccc(Cl)c(Cl)c1)[C@H](C)CN([C@@H](C)CO)C2=O`, the cytotoxicity call is “inactive”.
For the compound `C[C@@H]1CCCCO[C@H](CN(C)Cc2ccc3c(c2)OCO3)[C@H](C)CN([C@H](C)CO)C(=O)c2cc(NC(=O)Nc3ccc4c(c3)OCO4)ccc2O1`, the cytotoxicity call was “inactive”.
Regarding `C[C@@H]1CCCCO[C@@H](CN(C)C(=O)Nc2cccc3ccccc23)[C@@H](C)CN([C@@H](C)CO)C(=O)c2cc(NC(=O)Nc3ccc(C(F)(F)F)cc3)ccc2O1`, the cytotoxicity call is “active”.
With `COc1ccc(S(=O)(=O)Nc2ccc3c(c2)C(=O)N([C@H](C)CO)C[C@@H](C)[C@@H](CN(C)Cc2ccc(-c4ccccc4)cc2)O3)cc1` the entry was “active”; with `C[C@@H]1CN([C@H](C)CO)C(=O)Cc2cc(NC(=O)Nc3ccc(C(F)(F)F)cc3)ccc2O[C@@H]1CN(C)Cc1ccncc1`, “inactive”; with `COc1ccc(N(C(=O)CCl)[C@@H](C(=O)NCCc2ccccc2)c2ccc(Cl)s2)cc1Cl`, “active”.
With `CCC(=O)Nc1ccc2c(c1)C(=O)N(C)C[C@H](OC)[C@@H](C)CN(C(=O)CN1CCOCC1)[C@H](C)CO2`, the cytotoxicity call was “inactive”.
For `C[C@@H]1CN([C@H](C)CO)C(=O)c2cc(NS(=O)(=O)c3ccc(Cl)cc3)ccc2O[C@@H](C)CCCCO[C@@H]1CN(C)Cc1ccc(Cl)c(Cl)c1`, the cytotoxicity call was “inactive”.
Take `C[C@@H]1CN([C@H](C)CO)C(=O)c2cc(NC(=O)CCC(F)(F)F)ccc2O[C@@H]1CN(C)C(=O)Nc1cccc2ccccc12`: the cytotoxicity call is “inactive”.
As for `C[C@H]1CN([C@@H](C)CO)C(=O)c2cccc(NC(=O)Nc3ccc4c(c3)OCO4)c2O[C@H]1CN(C)Cc1ccc(C(F)(F)F)cc1`, the cytotoxicity call is “inactive”.
With `C[C@@H]1CN([C@H](C)CO)C(=O)c2cc(NC(=O)Cc3ccccc3)ccc2O[C@@H]1CN(C)Cc1ccc(Oc2ccccc2)cc1` the entry was “inactive”.
Turning to `CCC[C@@H](O)C#Cc1cnc2c(c1)C(=O)N([C@H](C)CO)C[C@H](C)[C@H](CN(C)S(C)(=O)=O)O2`, the cytotoxicity call is “inactive”.
Regarding `COC(=O)[C@]12CCC(C)(C)C[C@H]1[C@H]1C(=O)C=C3[C@@]4(C)C=C(C#N)C(=O)C(C)(C)[C@@H]4CC[C@@]3(C)[C@]1(C)CC2`, the cytotoxicity call was “active”.
With `C[C@@H]1O[C@@H](O[C@H]2[C@H](O)[C@@H](O)[C@H](OC(=O)[C@]34CCC(C)(C)C[C@H]3C3=CC[C@H]5[C@@]6(C)CC[C@H](O[C@@H]7O[C@H](C(=O)O)[C@@H](O)[C@H](O)[C@H]7O)C(C)(C)[C@@H]6CC[C@@]5(C)[C@]3(C)CC4)O[C@@H]2CO)[C@H](O)[C@H](O)[C@H]1O` the entry was “inactive”; with `CC[C@H](C)[C@H]1O[C@]2(CC[C@@H]1C)C[C@@H]1C[C@@H](C/C=C(\C)[C@@H](O[C@H]3C[C@H](OC)[C@@H](O[C@H]4C[C@H](OC)[C@@H](O)[C@H](C)O4)[C@H](C)O3)[C@@H](C)/C=C/C=C3\CO[C@@H]4[C@H](O)C(C)=C[C@@H](C(=O)O1)[C@]34O)O2`, “active”.

The values are drawn from the antibiotic and cytotoxicity screens of Wong et al. (2023).
